Bioassay records as filed in PubChem BioAssay.
In the library only some 3.4% were active in any assay of this set; here they are far more common.
TEAD-YAP inh – TEAD-YAP interaction inhibition | HEK-TIYL cells, TEAD-Gal4/YAP UAS-luciferase luminescence | inhibition, % at 9.12 µM | hit rate 1.4% among 640,000; in the data active = inhibition above about 32%
GPR151 ag – activators of human GPR151 | PathHunter beta-arrestin GPR151 cells, luminescence | activation, % at 11.2 µM | hit rate 1% among 650,000 | AID 1508602; in the data active = activation above about 4.9%
MITF primary – blocks human microphthalmia-associated transcription factor; inhibition, % at 2.6 µM; AlphaScreen MITF homodimerization, bead proximity signal; hit rate 0.91% among 650,000; AID 1259374; in the data active = inhibition above about 50%
FBW7 act – activators of human E3 ligase FBW7 | normalized activity (activation), % at 26.1 µM | Q969H0 | hit rate 0.13% among 650,000 | AlphaScreen FBW7–phospho-cyclin E peptide binding, activator screen; in the data active = normalized activity above about 1.9%;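 note: purified mutant Fbw7 with reduced substrate affinity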
Target sequence (Q969H0 whole entry, looked up): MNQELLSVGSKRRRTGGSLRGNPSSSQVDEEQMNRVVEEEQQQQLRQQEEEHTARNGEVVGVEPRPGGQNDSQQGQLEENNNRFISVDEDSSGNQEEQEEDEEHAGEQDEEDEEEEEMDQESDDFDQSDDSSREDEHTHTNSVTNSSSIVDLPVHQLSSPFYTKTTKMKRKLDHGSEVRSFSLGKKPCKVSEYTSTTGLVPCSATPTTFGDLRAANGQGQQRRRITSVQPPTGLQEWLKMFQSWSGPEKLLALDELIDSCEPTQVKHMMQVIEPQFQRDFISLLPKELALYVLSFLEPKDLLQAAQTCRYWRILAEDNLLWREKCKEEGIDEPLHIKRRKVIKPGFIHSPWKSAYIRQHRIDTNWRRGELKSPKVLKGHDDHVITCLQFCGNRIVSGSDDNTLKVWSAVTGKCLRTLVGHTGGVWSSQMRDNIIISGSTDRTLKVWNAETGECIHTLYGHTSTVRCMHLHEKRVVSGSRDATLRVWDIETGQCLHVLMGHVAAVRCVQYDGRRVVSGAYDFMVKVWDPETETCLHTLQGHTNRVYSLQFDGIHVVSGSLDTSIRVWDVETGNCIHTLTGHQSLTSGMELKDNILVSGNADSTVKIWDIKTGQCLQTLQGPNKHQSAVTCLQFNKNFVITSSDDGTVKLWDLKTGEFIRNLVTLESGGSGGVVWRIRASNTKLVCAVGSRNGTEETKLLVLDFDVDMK
MITF confirm – confirmation of human MITF inhibitors; AlphaScreen MITF homodimerization, biotin/His-MITF beads; inhibition, % at 2.6 µM; shares compounds with MITF primary; hit rate 16% among 4,700; AID 1259372;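 active = inhibition above a cutoff derived from the DMSO control wells, cut at about 28% in these data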;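 note: inhibitors lower the bead chemiluminescence by keeping MITF from dimerizing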
AlphaScreen DR – AlphaScreen optical interference, dose response counter-screen; shares compounds with MITF primary; AlphaScreen optical interference counterscreen, cell-free; IC50, µM; hit rate 6% among 480; call rule not given here
AlphaScreen intf2 – optically interferes with AlphaScreen signal; shares compounds with MITF primary; LysRS AlphaScreen counterscreen, signal interference, triplicate; inhibition, % at 2.6 µM; hit rate 7.6% among 4,700; AID 1259376;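 active = inhibition above a cutoff derived from the DMSO control wells, cut at about 30% in these data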
Large screens that a line does not name were inactive (follow-up assays come after a bar, where shown).

CC(=O)c1ccc(OCC[N+](C)(C)Cc2ccccc2)cc1	none
CC(C(=O)Nc1ccccc1-c1ccccc1)N1CCCC1 (stereo not given)	MITF primary 75.2 | MITF confirm inactive | AlphaScreen intf2 inactive
CC(N)C(=O)Nc1ccccc1-c1ccccc1 (stereo not given)	none
c1ccc(C2C3=C(CCCC3)SC3=C2CCCC3)cc1	MITF primary 69.6 | MITF confirm inactive | AlphaScreen intf2 inactive
Cc1ccc(NC(=O)c2ccc(Nc3nc(-c4ccccc4)c4cc(Cl)ccc4n3)cc2)cc1	none
CN(CCc1ccccn1)C(=O)c1ccccc1	MITF primary 59.5 | MITF confirm inactive | AlphaScreen intf2 inactive
CC(=O)c1cccc(NC(=O)c2c[nH]c(=O)n(-c3ccc(C)cc3)c2=O)c1	none
CCCOc1ccccc1/C=C1\SC(N)=NC1=O	none
Clc1ccc(Cc2nc(-c3ccccc3)no2)cc1	none
CCCCOc1ccc(CN2CCN(CCOCCO)CC2)cc1	MITF primary 76 | MITF confirm inactive | AlphaScreen intf2 inactive
O=S(=O)(c1ccccc1)N1CCN(Cc2cccc(Cl)c2)CC1	MITF primary 63.7 | MITF confirm inactive | AlphaScreen intf2 inactive
CCOc1cccc(OCCN2CCNCC2)c1	MITF primary 75.1 | MITF confirm inactive | AlphaScreen intf2 inactive
CCOC(=O)c1c(N)n(CCCN2CCOCC2)c2nc3ccccc3nc12	MITF primary 55 | MITF confirm inactive | AlphaScreen intf2 inactive
CC1(C)Cc2c(sc(NC(=O)c3ccccc3)c2C(N)=S)CO1	none
Cc1nn(C)c(C)c1-c1nc(NCCO)c2ncn(CCN3CCCC3=O)c2n1	none
O=C(CSc1nc(NCc2ccco2)c2ccccc2n1)N1CCN(c2ccccc2)CC1	MITF primary 52 | MITF confirm inactive | AlphaScreen intf2 inactive
CC1CCCCN1CC(=O)Nc1ccccc1N1CCCCC1 (stereo not given)	MITF primary 52.5 | MITF confirm inactive | AlphaScreen intf2 inactive
COc1ccc(N2CCN(c3nc(N4CCOCC4)nc(N4CCOCC4)n3)CC2)cc1	none
CCOC(=O)C1=C(C)N=c2s/c(=C/c3ccc(OCCOc4ccc(C)c(C)c4)c(OCC)c3)c(=O)n2C1c1ccc(OC)cc1 (stereo not given)	none
COc1ccc(CCN2C(=O)C3C(C(=O)Nc4ccc(C)c(Cl)c4)C4C=CC3(O4)C2C(=O)NC2CCCCC2)cc1OC (stereo not given)	none
CCCCN1C(=O)NC2NC(=O)NC21 (stereo not given)	MITF primary 94 | MITF confirm 86 | AlphaScreen intf2 54
NC(=O)NC(=O)COC(=O)c1c2c(nc3ccccc13)/C(=C\c1ccco1)CCC2	MITF primary 61 | MITF confirm 79 | AlphaScreen DR inactive | AlphaScreen intf2 inactive
CCOC(=O)c1[nH]c2c(c1C)C(=O)CC(c1ccc(OCC)c(OC)c1)C2 (stereo not given)	none
c1cnc2c(c1)ccc1cccnc12	TEAD-YAP inh 35, MITF primary 111 | MITF confirm 115 | AlphaScreen intf2 101
COc1ccc(OC)c(N2C(=O)NC(=O)/C(=C/c3cccs3)C2=O)c1	none
Nc1ccc2nc(-c3ccc(Cl)cc3)[nH]c2c1	none
Cc1ccc2nc(C(C#N)C(=O)c3nc(S(C)(=O)=O)ncc3Cl)[nH]c(=O)c2c1 (stereo not given)	none
C/C=C/c1ccc(OCCCCNCCN2CCOCC2)c(OC)c1	MITF primary 61.0 | MITF confirm inactive | AlphaScreen intf2 inactive
N#C/C(=C\c1ccc(-c2ccccc2C(=O)O)o1)C(=O)NCc1ccco1	MITF primary 76 | MITF confirm 64 | AlphaScreen DR inactive | AlphaScreen intf2 inactive
Cc1nnc2sc(SCc3cccc(F)c3)nn2c1=O	none
O=C(NC(=S)NCc1ccccc1)c1ccc([N+](=O)[O-])cc1	none
CCOC(=O)c1c(C)n(C)c2ccc(OCC(O)CN3CCCCC3)cc12 (stereo not given)	MITF primary 54 | MITF confirm inactive | AlphaScreen intf2 inactive
COc1ccc(C(NC(=O)c2cccc(OC)c2)c2cc(Cl)c3cccnc3c2O)cc1 (stereo not given)	none
Cc1cnc(-c2ccc3[nH]ccc3c2)nc1NCCCN1CCCC1=O	none
COc1ccc(OCCCN2CCN(c3ccccc3OC)CC2)cc1	MITF primary 81 | MITF confirm 53 | AlphaScreen intf2 39
